Screens from PubChem.
Only some compounds are listed: those with a hit (about 3% of all), similar ones and a draw of the others.
SENP6 inh = inhibitors of human SENP6 protease | Recombinant SENP6 catalytic domain, aminoluciferin luminescence | actives 1.8% (n = 330,000) | Q9GZR1 | inhibition, % at 10 µM;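 active = inhibition above about 50% at the single tested dose, limit read from the data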
SENP8 block-1 = blocks human SENP8 cleavage of Nedd8 substrate; Q96LD8; recombinant SENP8, Nedd8 substrate fluorescence; inhibition, % at 20 µM; actives 0.64% (n = 360,000); AID 602440; in the data active = inhibition mostly above about 40%, no sharp cut-off; inactive = mostly below about 27%
SENP7 inh = SENP7 protease inhibition; inhibition, % at 5 µM; recombinant SENP7, Z-RLRGG-aminoluciferin luminescence, 40 min; actives 1.5% (n = 330,000); AID 434973; Q9BQF6;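 active = inhibition above about 50% at the single test dose, limit read from the data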
Target sequence (Q9BQF6 706-1050 limits assumed): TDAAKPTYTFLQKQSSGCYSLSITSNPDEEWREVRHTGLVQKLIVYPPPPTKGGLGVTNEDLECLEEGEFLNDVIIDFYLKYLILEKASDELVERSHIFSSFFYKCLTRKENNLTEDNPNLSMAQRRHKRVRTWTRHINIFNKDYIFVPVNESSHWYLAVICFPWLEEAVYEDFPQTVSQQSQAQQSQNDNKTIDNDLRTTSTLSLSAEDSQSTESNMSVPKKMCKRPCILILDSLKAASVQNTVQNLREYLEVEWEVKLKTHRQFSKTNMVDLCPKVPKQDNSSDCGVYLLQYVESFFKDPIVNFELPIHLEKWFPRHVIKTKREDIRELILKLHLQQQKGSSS
TRAIL sens C8 = caspase-8 TRAIL sensitization; AID 624354; NB7+C8 cells + TRAIL, ATPlite viability luminescence; inhibition (viability loss, TRAIL sensitization), % at 10 µM; actives 1% (n = 360,000);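 active = compounds causing at least 50% loss of cell viability in the single-dose screen, relative to plate controls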
SENP8 block-2 = blocks the human protease SENP8; purified SENP8, Z-RLRGG-aminoluciferin cleavage, luminescence; AID 2540; inhibition, % at 10 µM; actives 1.2% (n = 330,000); in the data active = inhibition above about 50%
PPC-1+TRAIL kill = PPC-1 cancer cell killing with TRAIL present | PPC-1 cells + TRAIL, ATPLite viability luminescence | actives 0.41% (n = 220,000) | AID 1443 | cell killing (% activity), % at 4 µM or 5 µM;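 active = cell killing above 50% in the first pass at 4 µM, then a duplicate retest at 5 µM averaging 50% or more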
SENP8 conf = confirmation of human SENP8 protease inhibitors. shares compounds with SENP7 inh. inhibition, % at 12.5 µM. actives 40% (n = 6,200). Recombinant SENP8, Z-RLRGG-aminoluciferin luminescence, 60 min;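 active = mean inhibition across replicates above about 50%, limit read from the data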
SENP6 conf = confirmation of human SENP6 protease inhibitors; shares compounds with SENP7 inh; actives 58% (n = 6,200); recombinant SENP6, Z-RLRGG-aminoluciferin luminescence; inhibition, % at 12.5 µM
SENP7 conf = human SENP7 inhibition, confirmed | shares compounds with SENP7 inh | recombinant SENP7, Z-RLRGG-aminoluciferin luminescence, 40 min | inhibition, % at 12.5 µM | actives 69% (n = 6,200) | AID 488917
Casp3 SENP sel = inhibits human caspase-3 in SENP selectivity test. inhibition, % at 12.5 µM. shares compounds with SENP7 inh. actives 60% (n = 6,200). purified caspase-3, Z-DEVD-aminoluciferin luminescence, 60 min. AID 488918;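 active = mean inhibition above about 50%, limit read from the data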
Target sequence (P42574 28-227 limits assumed): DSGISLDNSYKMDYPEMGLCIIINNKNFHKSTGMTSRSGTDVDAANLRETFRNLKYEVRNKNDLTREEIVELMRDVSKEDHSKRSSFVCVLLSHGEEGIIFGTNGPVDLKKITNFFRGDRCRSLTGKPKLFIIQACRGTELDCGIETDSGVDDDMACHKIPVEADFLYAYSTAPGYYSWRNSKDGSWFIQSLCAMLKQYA
SENP luc ctr = interferes with luciferase luminescence in SENP counter-screen | shares compounds with SENP7 inh | Pre-incubated SENP8/Z-RLRGG-aminoluciferin, luciferase luminescence interference | inhibition, % at 12.5 µM | actives 39% (n = 6,200) | AID 488919;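 active = mean inhibition above about 50% when retested at one dose, limit read from the data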
Hits are given with their value; i = inactive; nt = no result given.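 Rule for the calls, unless noted: active = mean inhibition above about 50% in the one-dose retest (limit read from the data); inactive = the rest.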

SMILES	SENP6 inh	SENP8 block-1	SENP7 inh	TRAIL sens C8	SENP8 block-2	PPC-1+TRAIL kill	SENP8 conf	SENP6 conf	SENP7 conf	Casp3 SENP sel	SENP luc ctr
C/C(=N\NC(=O)c1ccc(Br)cc1)c1ccccc1	70.2	i	i	i	i	i	i	55.3	i	i	i
CC(C)(C)NC(=O)CSc1ncccc1-c1nc2ccccc2[nH]1	i	i	i	i	i	nt	nt	nt	nt	nt	nt
Cc1cc(C(=O)N/N=C/c2ccccc2)c(C)o1	i	i	73.6	i	i	i	59.3	57.3	84.8	83.2	60.4
Oc1ccc(/C=N/N2CCN(C3c4ccccc4-c4ccccc43)CC2)cc1	i	i	i	i	i	i	nt	nt	nt	nt	nt
Cc1ccc(C(=O)OCC(=O)Nc2ccccc2Cl)c(O)c1	i	i	66	i	i	i	i	i	i	i	i
O=c1oc2cc(Br)ccc2n1Cc1ccccc1	i	i	i	i	i	nt	nt	nt	nt	nt	nt
CCOC(=O)COn1c(-c2cccc(Cl)c2)nc2ccc([N+](=O)[O-])cc21	94	i	90	i	87	i	81	81	92	65	69
CN(C(=O)Nc1cccc([N+](=O)[O-])c1)c1ccccc1	nt	i	nt	i	nt	nt	nt	nt	nt	nt	nt
CC(C)c1ccc(S(=O)(=O)/N=C2/C=CC(=O)c3ccccc32)cc1	i	nt	i	nt	i	i	nt	nt	nt	nt	nt
CC(=O)Nc1ccc(C(=O)COC(=O)C2CCCCC2)c(F)c1	78	i	58	i	57	nt	i	i	80	i	i
CSc1ccccc1NC(=O)Nc1ccccc1	89.6	i	81.3	i	66.1	i	i	82.1	i	83.3	82.9
Cc1cccc2cc(/C=N/Nc3ccc(C(=O)O)cc3)c(Cl)nc12	83	i	i	i	77	i	88	90	89	72	i
O=C1c2ccccc2NC(c2ccc3c(c2)OCO3)N1O (stereo not drawn)	i	i	i	i	i	i	nt	nt	nt	nt	nt
COc1ccc(C(=O)Nc2nnc(SCC(=O)NC3CCCC3)s2)c(OC)c1	64	i	63	72	i	nt	i	i	i	i	i
Cc1ccc2c(c1)COc1c3ccc(C(=O)N4CCCCC4)cc3nn1-2	84	i	80	i	81	i	i	87	96	86	i
CC(=O)NCCc1c[nH]c2ccc(O)cc12	i	i	i	i	i	nt	nt	nt	nt	nt	nt
FC(F)(F)c1ccccc1Cc1c(-c2cccc(Cl)c2)nc2c3ccccc3ccn12	nt	i	nt	i	nt	nt	nt	nt	nt	nt	nt
Cc1ccc(C(=O)Nc2ccc3c(c2)OCO3)cc1	69	i	i	74	i	72	68	68	90	83	i
O=C(O)CCN1C(=O)/C(=C\c2cccc(OCC(=O)Nc3ccc(Cl)cc3)c2)SC1=S	i	i	i	i	i	i	nt	nt	nt	nt	nt
CC(/C=N/Nc1nnc2c(n1)[nH]c1ccccc12)=C\c1ccco1	i	i	83	i	i	i	i	i	i	i	i
COc1ccccc1NC(=O)COC(=O)c1c(C)nn(-c2ccccc2)c1C	93	i	97	i	95	nt	96	96	101	95	75
CCc1ccc(-n2nc3cc(C)c(N)cc3n2)cc1	69	i	i	66	i	nt	73	76	97	69	i
CCCCCCN1CCN(C2CN(Cc3ccc(F)cc3)S(=O)(=O)C2)CC1 (stereo not drawn)	nt	i	nt	i	nt	nt	nt	nt	nt	nt	nt
O=C(Cn1ncc(Cl)c(Cl)c1=O)c1ccc2c(c1)OCCO2	56	i	i	89	i	nt	i	i	i	i	i
O=C(Nc1ccc2[nH]c(=O)[nH]c2c1)Nc1ccc(F)cc1F	i	i	i	i	i	i	nt	nt	nt	nt	nt
SMILES	SENP6 inh	SENP8 block-1	SENP7 inh	TRAIL sens C8	SENP8 block-2	PPC-1+TRAIL kill	SENP8 conf	SENP6 conf	SENP7 conf	Casp3 SENP sel	SENP luc ctr
O=C(/C=C/c1c(F)cccc1Cl)Nc1cccnc1	87	i	90	i	83	nt	i	85	98	87	i
O=C1/C(=C/c2cccc([N+](=O)[O-])c2)Oc2cc(O)ccc21	67	i	i	i	54	nt	i	i	i	i	i
c1ccc(-n2nnc(-c3nccs3)n2)cc1	81.8	i	76.5	i	77.3	nt	70.6	81.7	96.8	91.5	70.6
CN1CCN(c2ccc(NC(=O)c3ccco3)cc2Cl)CC1	i	i	i	i	i	nt	nt	nt	nt	nt	nt
Cc1cc(NC(=O)c2ccco2)sc1C	83	i	76	i	68	nt	i	60	86	81	67
COc1ccc(-n2ncc3c(SCC(=O)OC(C)C)ncnc32)cc1	nt	i	nt	i	nt	nt	nt	nt	nt	nt	nt
CS(=O)(=O)N1CCCCC1c1cc(C(=O)Nc2ccccc2Cl)no1 (stereo not drawn)	nt	i	nt	i	nt	nt	nt	nt	nt	nt	nt
CN(Cc1ccc2nsnc2c1)C(=O)C1CCC(=O)N(CCc2ccccc2)C1 (stereo not drawn)	nt	i	nt	i	nt	nt	nt	nt	nt	nt	nt
O=C(CSc1ccc([N+](=O)[O-])cc1)Nc1nnc(C2CC2)s1	i	i	i	i	i	nt	nt	nt	nt	nt	nt
O=C(Nc1ccccn1)c1ccc2c(c1)OCO2	i	i	73.1	i	52.3	i	i	66.2	92.1	90.4	70.5
Oc1c(Cl)cccc1C=Nc1cc(C(F)(F)F)ccc1N1CCCC1	i	i	i	i	i	i	nt	nt	nt	nt	nt
CC1CCN(C(=O)COC(=O)CCCN2C(=O)c3cccc4cccc(c34)C2=O)CC1	i	i	i	i	i	nt	nt	nt	nt	nt	nt
CCN1CCN(C(=O)c2ccc(Cl)c(S(=O)(=O)N3CCCCC3)c2)CC1	i	i	i	i	i	nt	nt	nt	nt	nt	nt
COc1ccc(NC(=O)n2ncc3c(C)cccc32)cc1	74	i	61	i	72	nt	84	83	95	63	73
O=C(NC1CCCC1)N[C@@H]1C=C[C@@H](CC(=O)N2CCOCC2)O[C@@H]1CO	nt	i	nt	i	nt	nt	nt	nt	nt	nt	nt
CCCCN(C(=O)NC(=O)Nc1ccccc1OC)S(C)(=O)=O	i	i	56	i	i	i	i	i	i	i	i
